Measurements: ChEMBL document CHEMBL1157539, “Thousands of chemical starting points for antimalarial lead identification” (Nature, 2010)
The full ranking holds about 13,000 compounds; the median of “IFI” is about 4, and the highest 2% start at about 17. The full list was thinned out, with the highest values kept by preference.

Assay: GSK_TCMDC: Inhibition Frequency Index (IFI). The number of non-kinase HTS assays where a compound showed > 50 % inhibition, expressed as a percentage of the number of such assays in which the compound was tested
Type: functional

Row | Compound | IFI [%]
1 | COc1ccc(CC2(c3ccc(F)cc3)N=C(N)N(CCCc3ccc4c(c3)OCO4)C2=O)cc1 (stereo not given) | 6.45
2 | COc1ccc(CCCCN2C(=O)C(c3ccccc3)(c3ccccc3)N=C2N)cc1 | 7.69
3 | CC(C)(C(=O)Nc1ccc(C2CCC(NCC3CC3)CC2)c(Cl)c1)c1cccc(OC(F)F)c1 (stereo not given) | 23.4
4 | O=C(/C=C/c1ccc(C(F)(F)F)cc1)NCCCCCN1CCCN(C(=O)Nc2ccc(Cl)c(C(F)(F)F)c2)CC1 | 18.8
5 | c1ccc(CNCc2cccc(-c3ccc(-c4nc5ccccc5[nH]4)s3)c2)cc1 | 3.92
6 | NS(=O)(=O)c1cccc(-c2ccc3nccc(-c4cccc(S(N)(=O)=O)c4)c3c2)c1 | 0
7 | CC(Cc1ccc(OCCN2CCN(c3cccc(Cl)c3)CC2)cc1)NCC(O)c1cccc(C(F)(F)F)c1 (stereo not given) | 17.2
8 | O=C(Nc1cccc(F)c1)N[C@H]1CCN(CCCCCNC(=O)C2CC2c2ccc(Cl)c(Cl)c2)C1 (stereo not given in full) | 19.4
9 | Cc1ccc2c(=NN=Cc3cccc(Cl)c3)cc(C)[nH]c2c1 | 10.1
10 | CN1CCN(CCCN(Cc2cccc(-c3cccc(CNCc4ccc5c(c4)OCO5)c3)c2)C(=O)CCC2CCCC2)CC1 | 10.9
11 | CN1CCN(Cc2ccc(-c3ccc4ncnc(Nc5ccc(OCc6ccccc6)cc5)c4c3)o2)CC1 | 6.98
12 | Cc1ccc(NC(=O)Nc2ccccc2F)cc1-c1ccc(C(=O)Nc2ccncc2)cc1 | 26.4
13 | Cc1cccc2nc(-c3ccc(-c4ccc(CNCc5ccc(CN)cc5)cc4)s3)[nH]c12 | 11.9
14 | CCn1c(-c2nonc2N)nc2c(-c3cccc(Cl)c3)ncc(OCCCNCCc3c[nH]cn3)c21 | 7.69
15 | CCNc1cc(C)nc(Nc2ccc(NC(=O)c3ccccc3Cl)cc2)n1 | 11.3
16 | COc1ccc(CON2C(=N)N=C(N)NC2(C)C)cc1OC | 1.47
17 | Oc1ccc(CCNCCCCCCNCCc2ccc(Br)cc2)cc1O | 5.15
18 | COc1ccccc1/C=C/C(=O)NC1CCC(CCN2CCc3ccc(-c4cc(C)no4)cc3CC2)CC1 (stereo not given) | 3.88
19 | CSc1ccc2ccccc2c1CCNCCCCNCCc1c(SC)ccc2ccccc12 | 17
20 | Cc1noc(C)c1-c1ccc2c(Nc3ccc([N+](=O)[O-])cc3)c(C(N)=O)cnc2c1 | 1.63
21 | CC(=O)Nc1cccc(Nc2nccc(Nc3ccc(Oc4ccccc4)cc3)n2)c1 | 4.96
22 | COc1ccc2c(N/N=C/c3ccccc3[N+](=O)[O-])ccnc2c1 | 3.62
23 | CC(C)Cn1cc(C2CCN(CCN3CCC(CNC(=O)c4ccc(-c5ccc(C(F)(F)F)cc5)cc4)CC3)CC2)c2ccccc21 | 9.17

Row | Compound | IFI [%]
24 | Oc1ccc(CCCNc2nc(NCc3cccc4ccccc34)nc(N3CCNCC3)n2)cc1 | 7.69
25 | COC(=O)c1ccc(-c2ccc(-c3cccnc3)cc2C)cc1 | 21.7
26 | Fc1ccc2[nH]c3c(NCCN4CCCCC4)ncnc3c2c1 | 1.4
27 | CC(Cc1ccc(OCCN2CCN(c3ccc(Cl)cc3)CC2)cc1)NCC(O)c1cccc(C(F)(F)F)c1 (stereo not given) | 18.1
28 | CC(C)(C)C(=O)Nc1ccc(N2CCN(C(c3ccccc3)c3ccccc3)CC2)c(Cl)c1 | 3.51
29 | CC(C)[C@H](NC(=O)c1c(F)cccc1F)C(=O)Nc1ccc(Cc2nc3ccccc3s2)cc1 | 1.96
30 | CCn1c(-c2nonc2N)nc2c(-c3cccc(NC(=O)Nc4cccc(OC)c4)c3)ncc(OCCCN)c21 | 15.6
31 | O=C(Nc1ccc(C(F)(F)F)cc1)NC1CCN(CCCCCNC(=O)C2CC2c2ccc(Cl)c(Cl)c2)CC1 (stereo not given) | 11.1
32 | COc1ccccc1CCNc1nc(C)cc(N[C@@H](Cc2ccccc2)C(=O)NCc2cccs2)n1 | 9.76
33 | O=C(NC1CCC(N2CCC(O)(c3ccc(F)cc3)CC2)CC1)c1cc2ccccc2[nH]1 (stereo not given) | 1.54
34 | CCOC(=O)c1ccc(NC(=O)Nc2ccc(-c3cccc(-c4nc5cccc(C)c5[nH]4)c3)cc2)cc1 | 7
35 | Oc1ccc2nc(NCCCc3ccccc3)nc(NCCCc3ccccc3)c2c1 | 10.9
36 | CCN(CC)Cc1cccc(-c2cc3c(-c4ccc(C(=O)O)c(C(C)C)c4)ccnc3[nH]2)c1OC | 0
37 | CCCCc1ccc(S(=O)(=O)Nc2ccc3c(c2)CCN(Cc2c[nH]c4cnccc24)CC3)cc1 | 19.4
38 | COc1cccc(-c2ccc(NC(=O)C3CCCN(Cc4cccc(OC)c4O)C3)cc2)c1 (stereo not given) | 4.35
39 | COc1ccccc1-c1ccc(C(=O)NCC2CCCN(Cc3cccc(C(F)(F)F)c3)C2)s1 (stereo not given) | 3.7
40 | COc1cc2nc(C)nc(Nc3ccc(Cc4ccccc4)cc3)c2cc1OC | 6.35
41 | CCCCN(CCCC)/C(=N/C(=N)NCc1ccc(Cl)c(Cl)c1)NCCCCCCN/C(=N\C(=N)NCc1ccc(Cl)c(Cl)c1)N(CCCC)CCCC | 22.9
42 | COc1ccc(CNCc2cccc(-c3ccc(-c4nc5cccc(C)c5[nH]4)s3)c2)cc1 | 10.4
43 | Nc1ccc(-c2nc3cc(C4=N[C@H]5CCCC[C@H]5N4)ccc3o2)cc1[N+](=O)[O-] | 1.41
44 | CCC(CC)CN1C(=O)C(c2ccccc2)(c2ccccc2)N=C1N | 3.7
45 | CCOC(=O)c1cc2c(CCN3C(=O)c4ccccc4C3=O)cn(C)c2cc1-c1ccncc1 | 30.4
46 | CC(C)(C(=O)Nc1ccc(C2CCC(NCC3CC3)CC2)c(Cl)c1)c1ccc(C(F)(F)F)cc1 (stereo not given) | 25

Row | Compound | IFI [%]
47 | CN1CCC(N2CCN(Cc3cccc(-c4ccc(-c5nc6cc(C(F)(F)F)ccc6[nH]5)cc4)c3)CC2)CC1 | 9.72
48 | CCN(CC)CCCC(C)Nc1ccnc2ccc(OC)cc12 (stereo not given) | 0.73
49 | O=C(Nc1ccc(Cl)cc1)N[C@H]1CCN(Cc2ccc(OCCCN3CCCCC3)cc2)C1 | 7.14
50 | Oc1ccc(CCNc2nc(NCCCOc3ccccc3-c3ccc(F)cc3)nc(N3CCNCC3)n2)cc1 | 13.8
51 | Oc1ccc(CCNc2nc(NCc3ccccc3Oc3ccc(C(F)(F)F)cc3)nc(N3CCNCC3)n2)cc1 | 20
52 | Cc1cc(N[C@@H](Cc2ccccc2)C(=O)NCCOc2ccccc2)nc(NCCc2cccs2)n1 | 11.6
53 | CN(C)CCn1c(=N)n(CC(O)c2ccc(Cl)c(Cl)c2)c2ccccc21 (stereo not given) | 2.21
54 | CCCCCCCn1c(=N)n(CC(O)c2ccc(Cl)c(Cl)c2)c2ccccc21 (stereo not given) | 17.6
55 | CCN(CC)CCNC(=O)/C(=C/C=C/c1cc2cc(Cl)c(Cl)cc2[nH]1)OC | 7.63
56 | COc1ccc(Nc2nccc(-c3ccc4c(-c5ccsc5)cnc(N)c4c3)n2)cc1 | 2.13
57 | O=C(/C=C/c1ccc(Cl)c(Cl)c1)NCCCCCN1CCC(c2n[nH]c(-c3ccccc3)c2Br)CC1 | 12.9
58 | CCOc1ccc2nc3cc(NC(=O)c4ccco4)ccc3c(N)c2c1 | 20.5
59 | Cc1[nH]c(C)c(-c2ccc(Oc3ccccc3)cc2)c(=O)c1Br | 6.11
60 | Cc1cc(N[C@@H](Cc2ccccc2)C(=O)NCCOc2ccccc2)nc(NCCOc2ccccc2)n1 | 24.4
61 | COc1cc(C(=O)Nc2ccc(-c3nc4ccccc4[nH]3)cc2)cc(OC)c1OC | 1.4
62 | COC(=O)c1cccc(CNCc2ccc(-c3ccc(-c4nc5cc(C(F)(F)F)ccc5[nH]4)s3)cc2)c1 | 11.5
63 | Cc1[nH]c(C)c(-c2ccc(-c3ccc(OC(F)(F)F)cc3)nc2)c(=O)c1Cl | 1.69
64 | N=C1N=C(N)NCN1OCc1ccc(Cl)c(Cl)c1 | 0.72
65 | CCCCCOc1ccc(C(O)C(CCC(CN2CCCCCC2)C(O)c2ccc(OCCCCC)cc2)CN2CCCCCC2)cc1 (stereo not given) | 12.9
66 | Nc1nc(N)c2c3c(ccc2n1)NCCC3 | 2.48
67 | COc1cc([N+](=O)[O-])ccc1NC(=O)c1cc(Cl)ccc1O | 35.6
68 | CCCCCCCNCc1c(O)ccc2c(CNCCCCCCC)c(O)ccc12 | 13.6
69 | Cc1ccc(CN2CCCN(Cc3cccc(NC(=O)c4cc5ccccc5s4)c3)CC2)cc1 | 10.2

Row | Compound | IFI [%]
70 | CCCNCc1ccc(-c2ccc(CN(CCOC)C(=O)c3cccc(C#N)c3)cc2)nc1 | 0.7
71 | CCCCCCN1CCCN(Cc2ccc(C(=O)Nc3ccc(Cl)cc3)cc2)CC1 | 15.2
72 | O=C(/C=C/c1ccc(Cl)c(Cl)c1)NCCCCCN1CCCC(CCCNC(=O)Nc2ccc(C(F)(F)F)cc2)C1 (stereo not given) | 11.3
73 | CCN(CC)CCN(Cc1ccc(-c2ccc(C(F)(F)F)cc2)cc1)C(=O)Cn1c(CCc2cc(F)c(F)c(F)c2)nc(=O)c2ccccc21 | 6.67
74 | CC(Cc1ccc(OCCN2CCN(c3ccccc3)CC2)cc1)NCC(O)c1cccc(Cl)c1F (stereo not given) | 12
75 | N/C(=N\c1cccc(Cc2ccccc2)n1)NCc1ccccc1 | 21
76 | CN/C(=N\O)NCCN(C)C | 1.43
77 | O=C(C=Cc1ccc(Cl)c(Cl)c1)NCCCCCN1CCCC(CCCNS(=O)(=O)c2cccc3cccnc23)C1 (stereo not given) | 5.8
78 | COc1ccc2ccccc2c1CCCCN1CCN(CC(c2ccc(F)cc2)N2CCN(C3CCCC3)CC2)CC1 (stereo not given) | 12.8
79 | CS(=O)(=O)NCCCNCc1ccc(-c2ccc(-c3nc4cc(C(F)(F)F)ccc4[nH]3)s2)cc1 | 4.95
80 | CCc1cn(CCOC)c2ccc(C(=O)N[C@@H](Cc3ccccc3)[C@H](O)CNC(C)(C)CCCC(C)C)cc12 | 5.07
81 | C#CCCOc1ccc2ccccc2c1CNCCCCCCNCc1c(OCCC#C)ccc2ccccc12 | 12.8
82 | O=c1[nH]ccc2nc(N[C@@H]3CCCNC3)nc(Nc3ccc(S(=O)(=O)N4CCOCC4)cc3)c12 | 0
83 | CCCOc1ccc(CNCCCCCCNCc2ccc(OCCC)c3ccccc23)c2ccccc12 | 15.6
84 | CCCCN(CCCC)CCCN(CCCN(CCCC)CCCC)c1cc(C)nc(Nc2ccc3cc(Br)ccc3c2)n1 | 15.2
85 | CCN(CC)CCOc1ccc(C(O)(C#CC(O)(c2ccc(OCCN(CC)CC)cc2)c2ccc([N+](=O)[O-])cc2)c2ccc([N+](=O)[O-])cc2)cc1 (stereo not given) | 5.84
86 | Cc1cc(=NN=Cc2ccc(F)cc2)c2cc(F)ccc2[nH]1 | 2.86
87 | CC(C)NCC(=O)Nc1cccc(C(=O)Nc2cccc(C(F)(F)F)c2)c1 | 2.04
88 | C=CCC1OC(=O)c2cc(OC)cc(OC)c21 (stereo not given) | 33.6
89 | O=C(Nc1ccc(Cl)c(Cl)c1)Nc1ccccc1N1CCNCC1 | 15
90 | Fc1ccc2[nH]c(-c3cccc(-c4ccc(CN5CCC(CCN6CCCCC6)CC5)cc4)c3)nc2c1 | 8.33
